{
  "source": "PubChem BioAssay (NCATS)",
  "note": "Results filed as inconclusive are left out. The source made the active and inactive calls. Calls come from the whole dose curve; as a rule, active = well fitted cell-killing curve with a large enough effect; inconclusive = small, poorly fitted or top-dose-only effect; inactive = flat fitted curve, though single readings scatter.",
  "data": [
    {"experiment": "Cell Viability - LYMP2-025 (AID 976)", "details": "LYMP2-025 lymphoblastoid cell viability; series mostly up to 92.2 µM", "from_the_text": "NIH Chemical Genomics Center [NCGC]\nNIH Molecular Libraries Screening Centers Network [MLSCN]\nNational Institutes of Environmental Health Sciences [NIEHS]\nNational Toxicology Program [NTP]\nWe have developed a 1536-well cell-based assay for quantitative high throughput screening (qHTS) against a number of cell lines to determine in vitro cytotoxicity of small molecules. This particular assay uses a human lymphoblastoid cell line (LYMP2-025) purchased from Coriell Institute for Medical Research.\nNCGC Assay Protocol Summary:\nThe CellTiter-Glo luminescent cell viability assay (Promega) is a homogeneous method to measure the number of viable cells in culture. The end point readout of this assay is based on quantitation of intracellular ATP, an indicator of metabolic activity, using the luciferase reaction. Luciferase catalyzes the oxidation of beetle Luciferin to oxyluciferin and light in the presence of ATP. The luminescent signal is proportional to amount of ATP present.\nUsing the CellTiter-Glo luminescent cell viability assay, the amount of cellular ATP was measured in the lymphoblastoid cell line with complete culture medium following compound treatment for 24 hours. The assay was performed in opaque white Kalypsys 1536-well plates. In the screen, tetraoctylammonium bromide was used as positive control. Library compounds were measured for their ability to cause acute toxicity in the cell line, as reflected by a decrease in intracellular ATP levels, in a concentration-dependent manner. […] AC50 values were determined from concentration-response data modeled with the standard Hill equation.\nqHTS protocol for CellTiter Glo lymphoblastoid cellular assay\n[Step] [Parameter] [Value] [Description]\n1. Reagent; 5 uL; 2500 lymphoblastoid cells/well\n2. Time; 5 hr; 37 C incubation\n4. Controls; 23 nL; Tetraoctylammonium bromide 6.4pM to 92 uM\n5. Time; 24 hr; 37 C incubation\n6. Reagent; 5 uL; CellTiter Glo reagent\n7. Time; 30 min; Room Temperature\n8. Detection; Luminescence; Viewlux plate reader\nKeywords: cell viability, cytotoxicity, lymphoblastoid cell line, luminescence, NTPHTS, NTPHTS_NCGC, NIEHS, DSSTox, MLSMR, MLSCN, NIH Roadmap, qHTS, NCGC", "values": [
      {"compound": "COC(=O)c1ccccc1C(=O)OC", "outcome": "inactive"},
      {"compound": "O=Cc1ccccc1", "outcome": "inactive"},
      {"compound": "Oc1ccccc1Cl", "outcome": "inactive"},
      {"compound": "CC(C)COC(=O)c1ccccc1C(=O)OCC(C)C", "outcome": "inactive"},
      {"compound": "CC(=O)[C@H]1CC[C@H]2[C@@H]3CCC4=CC(=O)CC[C@]4(C)[C@H]3CC[C@]12C", "outcome": "inactive"},
      {"compound": "c1ccc(Nc2ccc3ccccc3c2)cc1", "outcome": "inactive"},
      {"compound": "Oc1c(Cl)c(Cl)c(Cl)c(Cl)c1Cl", "outcome": "inactive"},
      {"compound": "CCOC(=O)c1ccccc1N", "outcome": "inactive"},
      {"compound": "COC1=CC(=O)OC(CCc2ccc3c(c2)OCO3)C1", "note": "(centres undefined)", "outcome": "inactive"},
      {"compound": "Cc1ccccc1O", "outcome": "inactive"},
      {"compound": "CC(=O)/C=C/c1ccccc1", "outcome": "inactive"},
      {"compound": "CCOc1cc(C=O)ccc1O", "outcome": "inactive"},
      {"compound": "CC(C)(c1ccc(OCC2CO2)cc1)c1ccc(OCC2CO2)cc1", "note": "(centres undefined)", "outcome": "inactive"},
      {"compound": "c1ccc2c(c1)-c1cccc3cccc-2c13", "outcome": "inactive"}
    ]}
  ]
}
